Results from PubChem BioAssay (NCI).
Values joined by “and” are separate entries in the source; they are usually repeats but may differ in a detail not shown here. Identical values can stand only once. Compounds without any hit were thinned out: in the full panel of roughly 83,000, 20% have a hit.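 Note: values are percent growth. 100 is the growth of untreated cells, values between 100 and 0 indicate rising inhibition; between -100 and 0 indicates cell death.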 Unmarked numbers belong to inactive results. Active and inactive are the calls of the source.

What follows are molecules tested on MDA-MB-468 breast (assay: NCI-60 one-dose screen, 48 h (100 = growth as untreated, 0 = no growth, -100 = all killed)). Conditions: 10 µM unless noted.
Procedure: Growth inhibition of the MDA-MB-468 human Breast tumor cell line is measured as a screen for anti-cancer activity. Cells are grown in 96 well plates and exposed to the test compound for 48 hours. Compounds are tested at a single concentration, which is 10^-5 M for most compounds. The reported endpoint is percent growth (GI% or GIPRCNT), where numbers from 0 - 100% represent growth inhibition, and numbers from -100% - 0 represent cell death. For example, a value of 40 represents 60% growth inhibition. A value of 0 means no net growth occurred over the course of the experiment. A value of -40 indicates 40% of cells at the beginning of the experiment died by the end of the experiment. A value of -100 means all cells are dead at the end of the experiment.
NCI-60 Human Tumor Cell Lines Screen was performed using the standard one-dose NCI protocol, which is described in more detail at https://dtp.cancer.gov/discovery_development/nci-60/default.htm.
Compounds with GIPRCNT values below 10 were considered active. Activity score was based on GIPRCNT using the following formula: […]
Score is 0 for GIPRCNT values of 100 or above, 50 for GIPRCNT values of 0, and 100 for GIPRCNT values of -100.

Compound	growth
COc1ccc(C(=O)/C=C/c2cn(Cc3ccc(Cl)cc3)c3ccccc23)cc1	-28.2% (active)
O=C(O)/C=C\C(=O)N1C/C(=C\c2ccccc2Cl)C(=O)/C(=C/c2ccccc2Cl)C1	-75.2% (active)
Cc1oc2c(C(=O)N/N=C\c3ccc(O)cc3O)c[nH]c2c1C	-11.8% (active)
COc1cccc(/C=C/C(=O)Nc2cc(OC)c3c(c2)OCO3)c1	92.6%
NNCCc1ccc(NC(=O)CCCc2ccc(C(=O)Nc3ccccc3N)cc2)cc1	72.9%
COc1ccc(-c2nc(-c3nc4ccc(Cl)cc4[nH]3)c3ccccn23)cc1	61.5%
CCOC(=O)c1ccc(NC(=O)CSC(N)=O)cc1	108%
Fc1cccc(F)c1C#Cc1ccc2cccnc2c1	36.5%
O=C(/C=C/c1cn(-c2ccccc2)nc1-c1ccc(Cl)cc1)c1ccc(F)cc1	100%
c1cncc(-c2nc3ccccc3[nH]2)c1	102%
Cn1c(C(N)=O)cc2c1-c1nc(Nc3ccccc3)ncc1CCC2	53.4%
NC1(C(=O)O)CSSC1	29.6%
COc1cccc2c1O/C(=C\c1ncc([N+](=O)[O-])n1C)C2=O	19%
COc1ccc(C(C)=O)cc1N1C(=O)C2C(C1=O)C1(c3ccccc3)C(=O)C2(c2ccccc2)C(c2ccc(C)cc2)=C1c1ccc(C)cc1 (stereo not given)	13.9%
O=C(N/N=C/c1ccc(OC(F)F)c(OC2CCCC2)c1)c1cnn2c1NC(c1ccccc1)C2 (stereo not given)	84%
Cc1ccc(Nc2nnc(-c3cc(-c4ccncc4)n(-c4ccccc4)n3)s2)cc1	48.7%
CCOC(=O)c1sc(NC(=O)c2cc(OC)c(OC)c(OC)c2)nc1C	92.2%
Cc1nn(-c2ccc(Cl)cc2)c2ncnc(N/N=C/c3ccccc3O)c12	-30.8% (active) and -12.1% (active)
CN1CCN(Cc2ccc(NC(=O)c3[nH]ncc3Nc3ncnc4sccc34)cc2)CC1	15.8%
Cn1c(-c2ccccc2)cc(=O)cc1-c1ccccc1	68.7%

Compound	growth
Cc1cccc2c3c(sc12)C(c1ccc(Cl)cc1)C(C#N)=C(N)O3 (stereo not given)	17.3%
c1ccc2c(-c3c[nH]c4ccccc34)c3c(cc2c1)[nH]c1ccccc13	53.8%
CC(=O)c1cc(C(=O)N2c3ccccc3Sc3ccccc32)n2c1ccc1ccccc12	50.6%
NC(=O)c1ccc[n+](Cc2ccc(Cl)cc2Cl)c1	101%
C[C@H]1[C@H](C)CC[C@]2(C(=O)N3CCN(C)CC3)CC[C@]3(C)C(=CC[C@@H]4[C@@]5(C)C/C(=C/c6cccnc6)C(=O)C(C)(C)[C@@H]5CC[C@]43C)[C@H]12	-83.2% (active)
COc1ccc(/C=C/C(=O)c2cccc(NC(=O)CSc3nc4ccccc4c(=O)n3-c3ccccc3)c2)cc1OC	108%
CCC1=C[C@@H]2C[C@]3(C(=O)OC)c4[nH]c5ccccc5c4CC[N@+](CC(=O)Nc4cc5c(cc4OC)N(C)[C@H]4[C@@](O)(C(=O)OC)[C@H](OC(C)=O)[C@]6(CC)C=CCN7CC[C@]54[C@@H]76)(C2)[C@H]13	111%
CCOC(=O)NNc1cccc(Cl)c1	98.2%
COc1ccc(-c2cnnn2-c2cc(OC)c3c(c2)OCO3)cc1	40.9%
Cc1cc(C)c(CC(=O)O)c(C)c1	111%
NC(=O)c1cccc(-c2ccccc2N2CCCCC2)c1	94.2%
COc1ccc(-c2nc3sc(C)cn3c2/C=C/C(=O)c2cc(OC)c(OC)c(OC)c2)cc1	25.5%
COc1cc(C2C=C(C)N=C3SC=NN32)cc(OC)c1OC (stereo not given)	102%
COc1ccc(/C(=C2/O[C@@H]([C@H]3COC(C)(C)O3)[C@H]3OC(C)(C)O[C@@H]23)c2cc(OC)c(OC)c(OC)c2)cc1O	113%
O=C1/C(=C/c2ccccc2O)C(=S)SN1Cc1ccco1	64.7%
Cc1c(Cl)ccc2c(C(=O)Cl)cc(-c3ccccc3)nc12	101%
O=C(O)CN1C(=O)c2cccc3cccc(c23)C1=O	95.7%
NC(=S)N/N=C(/c1cccs1)C1CC1	37.4%
Cc1cc(=O)n(-c2ccc(F)cc2)[nH]1	113%
CCCCCCC1(C)NCCO1 (stereo not given)	103%
